Reference: PubChem BioAssay (NCI)
Compounds without any hit were thinned out: in the full panel of roughly 79,000, 15% have a hit. Calls of active or inactive are those of the source. No stated cut-off is given here; in the data, active means growth inhibition above about 70%; inactive means the rest.

Columns and labels:
[1] = NCI Yeast Anticancer Drug Screen. Data for the rad52 strain (AID 147);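 further: 0% = growth of vehicle-treated control cultures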; details: S. cerevisiae rad52 mutant growth inhibition, stronger effect = higher value
Method in brief: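 Read-out: growth inhibition versus vehicle-treated controls. Cells were a DNA repair-deficient yeast strain treated with compounds.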

[2] = NCI Yeast Anticancer Drug Screen. Data for the wt1 strain (AID 149);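 further: 0% = growth of vehicle-treated wt1 cultures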; details: S. cerevisiae wt1 strain (SPY 50644) growth inhibition, stronger effect = higher value
Method in brief: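 Yeast wt1 strain exposed to compounds; growth inhibition measured relative to vehicle-treated controls.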

[3] = NCI Yeast Anticancer Drug Screen. Data for the rad50EPP+ strain (AID 151);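 further: 0% = growth of vehicle-treated control cultures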; details: S. cerevisiae rad50 mutant strain, stronger effect = higher value
Method in brief: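 Growth inhibition read against vehicle controls in rad50EPP+ yeast, a strain altered in DNA damage repair, after compound exposure.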

[4] = NCI Yeast Anticancer Drug Screen. Data for the mgt1 strain (AID 153); details: S. cerevisiae mgt1 mutant growth inhibition, stronger effect = higher value
Method in brief: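 mgt1 yeast grown with test compound; read-out is growth inhibition versus vehicle-treated cultures.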

[5] = NCI Yeast Anticancer Drug Screen. Data for the rad50 strain (AID 155);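 further: 0% = growth of vehicle-only cultures of the same strain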; details: S. cerevisiae rad50 strain growth inhibition, stronger effect = higher value
Method in brief: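 Yeast carrying a defined DNA repair defect were exposed to test compounds, and growth was compared with vehicle-treated controls to give percent inhibition.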

[6] = NCI Yeast Anticancer Drug Screen. Data for the mec2-1 strain (AID 157); details: S. cerevisiae mec2-1 strain, stronger effect = higher value
Method in brief: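 Yeast mec2-1 mutant treated with compound. Readout: growth inhibition vs vehicle controls.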

[7] = NCI Yeast Anticancer Drug Screen. Data for the rad14 strain (AID 159);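 further: 0% = growth of vehicle-treated control cultures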; details: S. cerevisiae rad14 strain growth inhibition, stronger effect = higher value
Method in brief: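 Yeast cells carrying a defined DNA-repair defect were exposed to compounds, and growth inhibition was calculated relative to vehicle-treated control cultures.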

[8] = NCI Yeast Anticancer Drug Screen. Data for the sgs1 mgt1 strain (AID 161);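 further: 0% = growth of cultures given vehicle only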; details: S. cerevisiae sgs1 mgt1 strain, stronger effect = higher value
Method in brief: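 Genetically altered yeast, compound exposure, growth inhibition relative to vehicle.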

[9] = NCI Yeast Anticancer Drug Screen. Data for the CLN2oe strain (AID 163);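 further: 0% = growth of vehicle-only control cultures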; details: S. cerevisiae CLN2oe strain, stronger effect = higher value
Method in brief: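 Read-out: yeast growth inhibition, expressed relative to vehicle-only controls. The strain bears an engineered cell-cycle alteration.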

[10] = NCI Yeast Anticancer Drug Screen. Data for the cln2 rad14 strain (AID 165);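 further: 0% = growth equal to vehicle treated cultures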; details: S. cerevisiae cln2 rad14 strain, stronger effect = higher value
Method in brief: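 cln2 rad14 yeast strain; compound exposure; growth inhibition read vs vehicle controls.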

[11] = NCI Yeast Anticancer Drug Screen. Data for the bub3 strain (AID 167); details: S. cerevisiae bub3 mutant strain, stronger effect = higher value
Method in brief: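 Compounds were applied to a genetically altered yeast strain carrying a cell-cycle control defect. Growth inhibition was scored against vehicle-treated controls.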

[12] = NCI Yeast Anticancer Drug Screen. Data for the wt2 strain (AID 169);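 further: 0% = growth of vehicle-treated yeast cultures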; details: S. cerevisiae wt2 strain growth inhibition, stronger effect = higher value
Method in brief: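 Read-out: growth inhibition versus vehicle-treated control cultures after compound exposure of the yeast strain.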

[13] = NCI Yeast Anticancer Drug Screen. Data for the mlh1 strain (AID 171);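 further: 0% = growth of vehicle-treated control cultures of the same strain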; details: S. cerevisiae mlh1 strain growth inhibition, stronger effect = higher value
Method in brief: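 Read-out: growth inhibition versus vehicle controls. Strain: engineered yeast with a defined DNA repair or cell cycle defect, compound-treated.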

[14] = NCI Yeast Anticancer Drug Screen. Data for the sgs1 strain (AID 173);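 further: 0% = growth of vehicle-only control cultures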; details: S. cerevisiae sgs1 mutant, stronger effect = higher value
Method in brief: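 Read-out: yeast growth inhibition relative to vehicle controls, following compound exposure of a strain with a defined DNA repair/cell cycle alteration.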

[15] = NCI Yeast Anticancer Drug Screen. Data for the mlh1 rad18 strain (AID 175); details: S. cerevisiae mlh1 rad18 strain growth inhibition, stronger effect = higher value
Method in brief: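 Yeast w/ defined DNA-repair lesions; compound exposure; growth vs vehicle controls → % inhibition.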

[16] = at 5.0 µM (retest, dose inferred, filed as 0.5)
[17] = at 50.0 µM (retest, dose inferred, filed as 5.0)

Measured: growth inhibition

CC(=O)CCC1=C(C)C(=O)C(=O)C(C)=C1O
inactive: [1]; at 1.2 µM -2% | [1]; at 3.7 µM -3% | [1]; at 11.0 µM -4% | [1]; at 33.0 µM 20% | [2]; at 1.2 µM -4% | [2]; at 3.7 µM -8% | [2]; at 11.0 µM -3% | [2]; at 33.0 µM 7% | [3]; at 1.2 µM -2% | [3]; at 3.7 µM -1% | [3]; at 11.0 µM 0% | [3]; at 33.0 µM 7% | [3]; at 100.0 µM 16% | [4]; at 1.2 µM -17% | [4]; at 3.7 µM 0% | [4]; at 11.0 µM 4% | [4]; at 33.0 µM 8% | [5]; at 1.2 µM 0% | [5]; at 3.7 µM 9% | [5]; [16] -6% | [5]; at 11.0 µM 14% | [5]; at 33.0 µM 34% | [5]; [17] 42% | [5]; at 50.0 µM 7.5% | [6]; at 1.2 µM -3% | [6]; at 3.7 µM -6% | [6]; [16] -4% | [6]; at 11.0 µM -9% | [6]; at 33.0 µM 13% | [6]; [17] 12% | [6]; at 50.0 µM 34.7% | [7]; at 1.2 µM -2% | [7]; at 3.7 µM -1% | [7]; at 11.0 µM 5% | [7]; at 33.0 µM 27% | [8]; [16] 6% | [8]; [17] 25% | [8]; at 50.0 µM 39% | [9]; at 1.2 µM 1% | [9]; at 3.7 µM 7% | [9]; at 11.0 µM 7% | [9]; at 33.0 µM 20% | [10]; [16] -6% | [10]; [17] 16% | [10]; at 50.0 µM 14.1% | [11]; at 1.2 µM -5% | [11]; at 3.7 µM -16% | [11]; [16] -14% | [11]; at 11.0 µM 6% | [11]; at 33.0 µM 17% | [11]; [17] 15% | [12]; at 1.2 µM -3% | [12]; at 3.7 µM -3% | [12]; at 11.0 µM -1% | [12]; at 33.0 µM 23% | [13]; at 1.2 µM -5% | [13]; at 3.7 µM -3% | [13]; at 11.0 µM -23% | [13]; at 33.0 µM 13% | [14]; at 1.2 µM -3% | [14]; at 3.7 µM -6% | [14]; at 11.0 µM -2% | [14]; at 33.0 µM 22% | [15]; [16] -28% | [15]; [17] 46% | [15]; at 50.0 µM 20.4%
active: [1]; at 100.0 µM 91% | [2]; at 100.0 µM 80% | [4]; at 100.0 µM 80% | [5]; at 100.0 µM 89% | [6]; at 100.0 µM 83% | [7]; at 100.0 µM 85% | [9]; at 100.0 µM 74% | [11]; at 50.0 µM 75% | [11]; at 100.0 µM 89% | [12]; at 100.0 µM 94% | [13]; at 100.0 µM 96% | [14]; at 100.0 µM 91%

COC(=O)/C(C#N)=C\NC(=S)C(N)=S
active: [1]; at 11.0 µM 86% | [1]; at 33.0 µM 99% | [1]; at 100.0 µM 98% | [2]; at 33.0 µM 99% | [2]; at 100.0 µM 98% | [3]; at 100.0 µM 97% | [4]; at 11.0 µM 79% | [4]; at 33.0 µM 99% | [4]; at 100.0 µM 98% | [5]; at 11.0 µM 90% | [5]; at 33.0 µM 98% | [5]; [17] 98% | [5]; at 50.0 µM 88.5% | [5]; at 100.0 µM 97% | [6]; at 11.0 µM 98% | [6]; at 33.0 µM 99% | [6]; [17] 99% | [6]; at 50.0 µM 93.2% | [6]; at 100.0 µM 98% | [7]; at 11.0 µM 98% | [7]; at 33.0 µM 99% | [7]; at 100.0 µM 98% | [8]; [17] 98% | [8]; at 50.0 µM 91.1% | [9]; at 11.0 µM 96% | [9]; at 33.0 µM 100% | [9]; at 100.0 µM 98% | [10]; [17] 99% | [10]; at 50.0 µM 89.5% | [11]; at 11.0 µM 99% | [11]; at 33.0 µM 99% | [11]; [17] 99% | [11]; at 50.0 µM 91.3% | [11]; at 100.0 µM 98% | [12]; at 33.0 µM 99% | [12]; at 100.0 µM 98% | [13]; at 11.0 µM 98% | [13]; at 33.0 µM 99% | [13]; at 100.0 µM 98% | [14]; at 11.0 µM 86% | [14]; at 33.0 µM 99% | [14]; at 100.0 µM 98% | [15]; [17] 98% | [15]; at 50.0 µM 89.3%
inactive: [1]; at 1.2 µM -6% | [1]; at 3.7 µM 24% | [2]; at 1.2 µM 8% | [2]; at 3.7 µM 26% | [2]; at 11.0 µM 54% | [3]; at 1.2 µM -24% | [3]; at 3.7 µM -24% | [3]; at 11.0 µM 2% | [3]; at 33.0 µM 64% | [4]; at 1.2 µM 9% | [4]; at 3.7 µM 21% | [5]; at 1.2 µM 12% | [5]; at 3.7 µM 30% | [5]; [16] 2% | [6]; at 1.2 µM -5% | [6]; at 3.7 µM 24% | [6]; [16] -1% | [7]; at 1.2 µM 4% | [7]; at 3.7 µM 15% | [8]; [16] 13% | [9]; at 1.2 µM 21% | [9]; at 3.7 µM 40% | [10]; [16] 22% | [11]; at 1.2 µM 24% | [11]; at 3.7 µM 34% | [11]; [16] 4% | [12]; at 1.2 µM -6% | [12]; at 3.7 µM 10% | [12]; at 11.0 µM 40% | [13]; at 1.2 µM 17% | [13]; at 3.7 µM 32% | [14]; at 1.2 µM 9% | [14]; at 3.7 µM 25% | [15]; [16] 50%
